Only some compounds are listed: those with a hit (about 0.78% of all), similar ones and a draw of the others.
PKA-R1A activ = PKA-R1A complex activation. activation, % at 11.4 µM. P00514+P68181. AID 504707. 0.083% of 340,000 active. PKA-R1A dissociation, Cy5-IP20 fluorescence polarization; scaled: DMSO 0%, 113 µM cGMP 100%;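 active = percent activation above the mean of all tested compounds plus 3 SD, cut at about 19% in these data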;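 also: higher means more PKAc released from R1A so a rise in polarization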
CR mimetic SO = yeast age-related superoxide inhibition as caloric restriction mimetic. 0.18% of 330,000 active. S. cerevisiae aged cells, superoxide DHE fluorescence; hits give low values. superoxide response (% of plate mean), % at 10 µM;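 active = superoxide response under a set limit, about three screen SD below normal, cut at about 65% in these data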;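 also: yeast aged for seven days with compound at 30 °C before DHE staining; 100% = average MFI of all compound-treated wells on the plate with controls excluded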
PolyA inh = blocks polyadenylation in yeast reporter cells; activity score, % at 12 µM; S. cerevisiae SKY197-pL101 polyadenylation reporter, beta-gal luminescence; efflux-impaired pdr1/pdr3 knockout yeast; score 100 = 6 SD above DMSO; AID 1875; 0.02% of 300,000 active;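 active = lowest replicate activity score at least 50, where 100 means six control SD above control mean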;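 also: yeast exposed to compound for 9 h at 30 °C; higher score means more reporter readthrough which indicates perturbed polyadenylation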
PKA-R2B act = activators of human PKA-R2B complex | P22694+P31323 | PKA-R2B holoenzyme dissociation, Cy5-IP20 fluorescence polarization; R2B truncated from residue 108, S112A mutant; 0% DMSO only, 100% 113 µM cGMP | activation, % at 11.4 µM | 0.079% of 340,000 active | AID 504700;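 active = activation above a cutoff set at the mean over all compounds plus 3 SD, cut at about 18% in these data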;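 also: higher means more holoenzyme dissociation and a rise in polarization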
GASC-1 inh = blocks human GASC-1 demethylase activity | 0.069% of 330,000 active | Q9H3R0 | AID 2099 | inhibition, % at 2.35 µM | GST-JMJD2C(1-420) H3K9me3 demethylation, DELFIA europium;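 active = more than half of a compound's replicate wells show inhibition beyond 50%, single wells judged on their own value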;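 also: signal counts dimethyl H3K9 product captured on neutravidin plate; 0% = median of DMSO wells and 100% = 0.3 times that DMSO median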
Target sequence (Q9H3R0 1-420 limits assumed): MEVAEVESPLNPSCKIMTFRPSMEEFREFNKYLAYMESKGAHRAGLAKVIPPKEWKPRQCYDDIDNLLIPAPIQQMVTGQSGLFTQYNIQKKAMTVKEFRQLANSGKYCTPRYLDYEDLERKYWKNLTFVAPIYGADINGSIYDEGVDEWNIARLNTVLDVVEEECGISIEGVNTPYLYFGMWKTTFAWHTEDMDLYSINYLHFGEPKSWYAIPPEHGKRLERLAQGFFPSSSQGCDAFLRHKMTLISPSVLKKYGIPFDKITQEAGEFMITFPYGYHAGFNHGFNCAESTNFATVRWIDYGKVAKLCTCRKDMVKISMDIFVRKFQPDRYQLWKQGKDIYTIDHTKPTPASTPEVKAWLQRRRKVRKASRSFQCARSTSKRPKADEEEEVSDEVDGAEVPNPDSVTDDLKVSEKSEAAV
V-ATPase pH = yeast V-ATPase proton transport regulation by pHLuorin; S. cerevisiae, pHLuorin cytosolic pH fluorescence; response, % at 10 µM; 0.37% of 350,000 active; AID 504577; in the data active = response mostly above about 7.3%, no sharp cut-off; inactive = mostly below about 5.4%; also: actives read high
Starred values were filed as active, the others as inactive; ? = inconclusive; . = no result given.

SMILES	PKA-R1A activ	CR mimetic SO	PolyA inh	PKA-R2B act	GASC-1 inh	V-ATPase pH
Cc1ccc(C)c(OCCC(=O)OCC(=O)NNC(=O)c2ccccc2)c1	-12	81	.	-1	-4	2
CC(NC(=O)c1ccc(Br)cc1)c1ccccc1 (stereo not given)	12	95	70*	3	-2	2
O=C(CCSCc1cccc(Cl)c1)NCCc1ccc(Cl)cc1	-8	106	5	-8	11	58*
CC[n+]1c(/C=C/c2c[nH]c3ccccc23)ccc2cc(C)ccc21	.	.	.	.	.	8.2*
COc1ccc(-n2c(C)cc(/C=N/Nc3nnc(C)n3N)c2C)cc1	-3	104	8	3	68*	-1
CC(NC(=O)c1ccc(Br)cc1Br)c1ccccc1 (stereo not given)	.	96	62*	.	3	0
O=C(N/N=C/c1ccc([N+](=O)[O-])o1)C1CCCC1	1	107	11	-10	15	-2
C=CCN=C(NC#N)SC	-8	43*	-4	-3	8	-5
CCOC(=O)c1c(C)nc2c(c1-c1ccccc1)C(=O)c1ccccc1-2	20*	144	-3	10	6	4
COc1cc(C2c3[nH]c4ccccc4c3C[C@H]3C(=O)N(C4CC4)CC(=O)N23)ccc1OC(C)C (stereo not given in full)	4	101	3	3	-8	5
Cc1c(C(=O)N2CCCCCC2)c(S(=O)(=O)Nc2cccc(F)c2)c(C)n1C	-4	109	-21	-2	-5	3
O=C(NC(CC(=O)N1CCN(c2ccc([N+](=O)[O-])cc2)CC1)c1ccccc1)c1ccccc1Cl (stereo not given)	-4	88	-6	11	-3	-1
O=C(CC1CCCC1)N1CCN(S(=O)(=O)c2ccccc2)CC1	-4	104	.	-8	0	668*
Cc1coc2cc3oc(=O)c(CCC(=O)NCc4ccccn4)c(C)c3cc12	7	87	21	8	-15	-1
Cc1cccc(NC(=O)C2CCN(S(=O)(=O)c3cccc4nsnc34)CC2)n1	1	103	5	-8	52*	0
O=C(NCCOc1ccccc1)C1Nc2ccc(OC(F)(F)F)cc2C2C=CCC12 (stereo not given)	-3	104	7	1	12	17*
Cc1ccc(/C=C/C(=O)Nc2cc(S(=O)(=O)N3CCOCC3)ccc2N2CCOCC2)cc1	14	62*	.	-2	15	9
Cn1c(=O)cc(-c2ccccc2)c2ccccc21	-2	110	10	2	13	13*
Nn1c(-c2ccccc2)nc2cc(Cl)ccc2c1=O	-5	101	13	1	4	-6
CCSc1ncc(Cl)c(C(=O)Nc2ccc(S(=O)(=O)Nc3ncccn3)cc2)n1	-4	86	5	-3	-2	-4
Nc1ncnc2c1ncn2[C@@H]1O[C@H](CNCC#Cc2ccccc2)[C@@H](O)[C@H]1O	-4	99	.	-1	54*	6
CCCn1nnnc1SCC(=O)NCc1ccc2c(c1)OCO2	-11	111	6	-4	62*	-1
COc1ccccc1CNc1cc(C)ccn1	-2	95	-2	-2	4	-1
O=C(NCc1ccc2c(c1)OCO2)c1c(O)c2cccc3c2n(c1=O)CCC3	-1	95	9	-1	-14	30*
NS(=O)(=O)c1ccc(CCNC(=O)CN2CCCCC2)cc1	6	93	4	-3	86	-6
SMILES	PKA-R1A activ	CR mimetic SO	PolyA inh	PKA-R2B act	GASC-1 inh	V-ATPase pH
O=C(CN1CCN(Cc2ccc(Cl)cc2)C1=O)NCCCN1CCN(c2ccc(F)cc2)CC1	3	89	-2	7	-8	17*
CCOCCCNC(=O)C(NC(=O)c1ccc(NC(C)=O)cc1)c1ccc(C)cc1 (stereo not given)	-6	97	-4	0	5	-2
O=C(CCCCn1c(=O)c2ccccc2n(Cc2ccccc2)c1=O)NC1CCN(Cc2ccccc2)CC1	-1	108	22	8	-10	1
O=C1CC(N2CCC(Cc3ccccc3)CC2)C(=O)N1CCc1ccccc1 (stereo not given)	-1	98	5	-6	5	10*
COc1ccc(OC)c(Nc2nc(-c3cccs3)cs2)c1	3	86	-8	0	51*	-2
Cc1cccc(OCCC(=O)OC(C)C(=O)Nc2ccc(Cl)cn2)c1 (stereo not given)	6	107	11	-11	-3	0
COc1cc(/C=C2\CCn3c2nc2cc(C(=O)O)ccc2c3=O)ccc1OC(F)F	1	96	-15	3	14	1
Cc1nn(C)c(C(=O)N/N=C/c2ccc(Br)cc2)c1Cl	-1	61*	1	4	-11	4
CCn1nc(C(=O)Nc2ccccc2C)c(Cl)c1Cl	-12	90	-12	-5	3	-2
COC(=O)c1sc(NC(=O)c2cc3c(s2)CCCC3)nc1C	-10	101	43	2	60*	1
Cn1c(CC(=O)Nc2ccc(Cl)cc2)nnc1SCC(=O)N1CCOCC1	3	102	4	-2	4	4
O=C(O)CN1C(=O)/C(=C/c2ccc(N3CCCCC3)o2)SC1=S	1	107	106*	-11	0	7
CCc1ccc(C(=O)C(C)OC(=O)CNS(=O)(=O)c2ccc(C)cc2)cc1 (stereo not given)	2	106	2	-11	2	2
CSc1ccc(C=NNc2ccc(S(=O)(=O)Nc3ccccc3C(=O)O)cc2[N+](=O)[O-])cc1	-4	107	.	2	103*	2
O=C(N/N=C/c1ccncc1)c1cccs1	6	92	4	0	-2	-2
O=C(NCc1ccccc1F)C12CC3CC(CC(C3)C1)C2	-4	104	1	0	5	8
CCn1cc(S(=O)(=O)CC(=O)Nc2ccc(OC)cc2)c2ccccc21	12	116	0	13	-5	16*
O=C1CCCc2nc3c(cc21)C(O)Oc1ccccc1-3 (stereo not given)	-7	93	15	-5	-22	16*
O=S(=O)(NCC(c1ccco1)N1CCc2ccccc2C1)c1ccc(Br)cc1 (stereo not given)	-2	105	-17	-3	86	4
CN(C)C(=O)c1cc(C(=O)c2c(F)cccc2F)c[nH]1	-8	121	-14	-2	9	-1
CC(C)CN1C(=O)C(=O)N(CC(=O)c2ccc[nH]2)C1=O	-7	97	4	-11	4	3
CCc1c(C)nc2ncnn2c1NC1CCCc2ccccc21 (stereo not given)	-3	112	-3	5	0	13*
N#Cc1ccccc1NC(=O)CN1CCOCC1	1	100	?	-5	2	-4
